Experimental findings from ChEMBL document CHEMBL1961873, “Compounds: GSK PKIS; Assays: Nanosyn kinase panel” (2012) are described below.

In general, inhibition refers to the change of the read-out against control, counted positive when it falls.

Structures are written as SMILES.

The target of one assay is T1, Ephrin type-B receptor 2 (Homo sapiens) (UniProt P29323).
T1 sequence (whole entry): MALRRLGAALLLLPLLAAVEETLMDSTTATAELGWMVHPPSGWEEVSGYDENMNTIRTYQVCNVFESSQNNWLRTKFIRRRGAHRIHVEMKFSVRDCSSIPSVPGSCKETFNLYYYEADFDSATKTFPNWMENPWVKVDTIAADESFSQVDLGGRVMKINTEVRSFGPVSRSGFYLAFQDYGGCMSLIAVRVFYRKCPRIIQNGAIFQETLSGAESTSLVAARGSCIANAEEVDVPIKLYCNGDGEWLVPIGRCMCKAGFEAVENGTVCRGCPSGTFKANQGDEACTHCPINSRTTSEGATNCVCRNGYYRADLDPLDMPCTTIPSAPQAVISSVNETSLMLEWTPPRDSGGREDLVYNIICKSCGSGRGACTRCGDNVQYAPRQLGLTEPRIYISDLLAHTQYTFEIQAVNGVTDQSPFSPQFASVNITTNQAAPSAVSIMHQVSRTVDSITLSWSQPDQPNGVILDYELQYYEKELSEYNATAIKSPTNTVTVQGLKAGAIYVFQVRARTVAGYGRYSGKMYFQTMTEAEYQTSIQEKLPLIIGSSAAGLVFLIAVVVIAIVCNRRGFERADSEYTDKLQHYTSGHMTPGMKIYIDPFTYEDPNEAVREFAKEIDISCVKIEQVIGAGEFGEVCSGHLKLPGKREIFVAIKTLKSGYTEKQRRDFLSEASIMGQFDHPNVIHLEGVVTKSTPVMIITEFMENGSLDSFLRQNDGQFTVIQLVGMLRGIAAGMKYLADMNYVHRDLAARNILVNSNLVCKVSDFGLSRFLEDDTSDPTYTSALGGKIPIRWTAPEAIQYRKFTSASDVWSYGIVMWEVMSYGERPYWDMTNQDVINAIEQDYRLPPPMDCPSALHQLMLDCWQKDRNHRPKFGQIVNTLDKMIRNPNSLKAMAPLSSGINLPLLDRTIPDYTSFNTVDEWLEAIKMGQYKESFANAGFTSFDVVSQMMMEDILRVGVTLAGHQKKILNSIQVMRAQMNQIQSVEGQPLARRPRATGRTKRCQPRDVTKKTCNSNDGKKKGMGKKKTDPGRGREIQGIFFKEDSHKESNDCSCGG
The following applies: at 1 µM.
For the molecule `O=C(O[C@H]1CN[C@H](C#Cc2cc3ncnc(Nc4ccc(Cc5ccccc5)cc4)c3s2)C1)N1CCOCC1`, the inhibition was 6.03%.

With `CCn1c(-c2nonc2N)nc2ccccc21`, the inhibition came out at 10.1%. In the case of `COc1ccc2[nH]c3c4[nH]c5ccc(OC)cc5c4c4c(c3c2c1)C(=O)NC4=O`, the inhibition was 17.6%. For the molecule `CCn1cc(-c2ccnc3[nH]ccc23)c(-c2cccc(NC(=O)Nc3ccc(OCc4ccccc4)cc3)c2)n1`, the inhibition was -2.78%. Take `Fc1ccc(-c2nn3ncccc3c2-c2ccnc(Nc3ccc4c(c3)OCCO4)n2)cc1`: the inhibition worked out at 73.6%. In the case of `CCN1CCC(CC(=O)Nc2n[nH]c3nnc(-c4cccc(F)c4F)cc23)CC1`, the inhibition was 3.83%. On to `CC(C)COC(=O)c1ccc2c(c1)/C(=C/Nc1ccc(S(N)(=O)=O)cc1)C(=O)N2`, for which the inhibition is -4.93%. As for `COC(=O)Nc1nc2ccc(S(=O)(=O)c3ccc(NC(=O)Nc4cc(C(F)(F)F)ccc4F)cc3)cc2[nH]1`, the inhibition turned out to be 14.7%. Still for that read-out and setting: to `CCOc1ccc2c(-c3ccnc(Nc4cccc(C(F)(F)F)c4)n3)cnn2n1` belongs 9.64%; to `COc1cccc(-n2ncc3c(N/N=C/c4ccc(F)cc4)ncnc32)c1`, 11.3%; to `COc1cc(Nc2nccc(Nc3ccc4c(C)n[nH]c4c3)n2)cc(OC)c1OC`, 65.5%. In the case of `CC1=C(C(=O)Nc2cc(Cl)c3[nH]ncc3c2)C(c2ccc(C(F)(F)F)cc2)CC(=O)N1` (configuration not stated), the inhibition was found to be 6.01%. Consider `CCn1c(-c2nonc2N)nc2c(C#CC(C)(C)O)ncc(OC3CCNCC3)c21`, for which the inhibition came out at 4.11%. As for `CNC(=O)c1cccc(C#Cc2cncnc2Nc2ccc(OCc3cccc(F)c3)c(Cl)c2)c1`, the inhibition is 6.47%. For `COc1ccc(-c2cc3c(N)ncnc3o2)cc1`, the inhibition was determined as 4.07%.

On to `COc1cc(/C=N/Nc2ncnc3[nH]ncc23)ccc1O`, for which the inhibition turned out to be 38.7%.

Regarding `COc1cc2ncn(-c3cc(OCc4ccccc4C(F)(F)F)c(C(=O)N(C)C)s3)c2cc1OC`, the inhibition came out at 3.29%. For `NS(=O)(=O)c1ccc(Nc2ncc(-c3ccccc3)o2)cc1`, the inhibition is 7.75%.

Another assay concerns the target T2, Ephrin type-B receptor 3 (Homo sapiens) (UniProt P54753).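 Also: reported value is the mean percent inhibition of EPHB3.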
T2 sequence (whole entry): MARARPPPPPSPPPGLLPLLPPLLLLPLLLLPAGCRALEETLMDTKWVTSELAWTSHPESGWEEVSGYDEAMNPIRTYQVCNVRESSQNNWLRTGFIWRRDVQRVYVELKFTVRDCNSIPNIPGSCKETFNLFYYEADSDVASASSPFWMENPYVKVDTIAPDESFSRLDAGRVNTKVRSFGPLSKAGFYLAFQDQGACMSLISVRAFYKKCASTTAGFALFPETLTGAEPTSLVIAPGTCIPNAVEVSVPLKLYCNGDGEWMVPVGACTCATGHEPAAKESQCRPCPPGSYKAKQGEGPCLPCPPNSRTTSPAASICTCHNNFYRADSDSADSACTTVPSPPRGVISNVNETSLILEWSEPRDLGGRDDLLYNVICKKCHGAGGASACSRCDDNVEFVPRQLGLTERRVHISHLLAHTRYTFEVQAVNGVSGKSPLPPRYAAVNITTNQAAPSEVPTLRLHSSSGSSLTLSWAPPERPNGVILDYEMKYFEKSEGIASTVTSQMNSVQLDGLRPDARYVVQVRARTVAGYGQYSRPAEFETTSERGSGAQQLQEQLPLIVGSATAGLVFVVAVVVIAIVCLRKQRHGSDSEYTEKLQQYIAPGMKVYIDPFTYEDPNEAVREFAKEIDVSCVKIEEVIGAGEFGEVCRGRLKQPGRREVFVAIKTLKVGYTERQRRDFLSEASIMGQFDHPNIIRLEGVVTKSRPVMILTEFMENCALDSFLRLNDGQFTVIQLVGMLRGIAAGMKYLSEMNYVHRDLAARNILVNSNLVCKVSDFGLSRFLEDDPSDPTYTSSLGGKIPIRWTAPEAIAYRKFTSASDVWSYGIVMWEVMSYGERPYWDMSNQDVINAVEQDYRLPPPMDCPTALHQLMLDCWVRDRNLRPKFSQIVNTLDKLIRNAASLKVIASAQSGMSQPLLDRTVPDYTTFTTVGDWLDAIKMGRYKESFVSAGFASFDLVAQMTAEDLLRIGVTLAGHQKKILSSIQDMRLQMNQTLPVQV
The following applies: at 0.1 µM.
As for `CCCN(CCS(C)(=O)=O)Cc1ccc(-c2ccc3ncnc(Nc4ccc(OCc5cccc(F)c5)c(Cl)c4)c3c2)o1`, the inhibition was 4.42%. The same measure, in the same setting: to `Cc1ccc2c(-c3ccnc(Nc4ccccc4)n3)c(-c3ccc(F)cc3)nn2n1` belongs 6.49%. On to `Fc1ccc(-c2cc(-c3c[nH]nc3-c3ccccn3)ccn2)cc1`, for which the inhibition came out at 7.2%. Regarding `FC(F)(F)c1cccc(-c2nn3ncccc3c2-c2ccnc(Nc3ccc4c(c3)OCCO4)n2)c1`, the inhibition is 5.94%. For `N#Cc1c(NC(=O)CN2CCOCC2)sc2c1CCCC2`, the inhibition came out at 4.21%. Turning to `c1ccc(COc2ccc(Nc3ncnc4ccc(-c5ccco5)cc34)cc2)cc1`, the inhibition stood at 0.82%. The same measure, in the same setting: to `Fc1ccc(-c2nn3ccccc3c2-c2ccncc2)cc1` belongs 4.48%; to `Cc1cccc(Nc2ncc(-c3ccccc3)o2)c1`, 1.56%; to `c1cc(-c2cnn3nc(N4CCOCC4)ccc23)nc(NC2CC2)n1`, 2.88%. Turning to `CC(=O)NCc1cccc(C#Cc2cncnc2Nc2ccc(OCc3cccc(F)c3)c(Cl)c2)c1`, the inhibition turned out to be 2.82%. For `CC(=O)Nc1cccc(C#Cc2cncnc2Nc2ccc(OCc3cccc(F)c3)c(Cl)c2)c1`, the inhibition came to 4.08%. `Nc1nc(-c2cccc(Cl)c2)c(-c2ccc3ncccc3n2)s1`: the inhibition was 5.95%.

As for `COc1ccc(-c2oc3ncnc(N)c3c2-c2ccc(NC(=O)Nc3cc(C(F)(F)F)ccc3F)cc2)cc1`, the inhibition came to 92.7%. Regarding `CC(C)(CO)CNC(=O)c1ccc2c(c1)/C(=N/Nc1ccc(S(N)(=O)=O)cc1)C(=O)N2`, the inhibition is -0.32%.

Consider `CCNC(=O)O[C@H]1CN[C@H](C#Cc2cc3ncnc(Nc4ccc(OCc5cccc(F)c5)c(Cl)c4)c3s2)C1`, for which the inhibition stood at 3.91%.

On to `O=C(O[C@H]1CN[C@H](C#Cc2cc3ncnc(Nc4ccc(Cc5ccccc5)cc4)c3s2)C1)N1CCOCC1`, for which the inhibition came out at 4.37%. `CCn1c(-c2nonc2N)nc2ccccc21`: the inhibition was 5.49%.

As for `COc1ccc2[nH]c3c4[nH]c5ccc(OC)cc5c4c4c(c3c2c1)C(=O)NC4=O`, the inhibition is 0.84%. `CCn1cc(-c2ccnc3[nH]ccc23)c(-c2cccc(NC(=O)Nc3ccc(OCc4ccccc4)cc3)c2)n1`: the inhibition was 0.02%.

On to `CCN1CCC(CC(=O)Nc2n[nH]c3nnc(-c4cccc(F)c4F)cc23)CC1`, for which the inhibition came out at 2.04%. Same read-out and setting: in the case of `CC(C)COC(=O)c1ccc2c(c1)/C(=C/Nc1ccc(S(N)(=O)=O)cc1)C(=O)N2` it was 0.34%; in that of `COC(=O)Nc1nc2ccc(S(=O)(=O)c3ccc(NC(=O)Nc4cc(C(F)(F)F)ccc4F)cc3)cc2[nH]1`, 5.22%. As to `CCOc1ccc2c(-c3ccnc(Nc4cccc(C(F)(F)F)c4)n3)cnn2n1`, the inhibition was 3.96%. For the molecule `COc1cccc(-n2ncc3c(N/N=C/c4ccc(F)cc4)ncnc32)c1`, the inhibition came out at 4.19%.
